Inconclusive results are not listed. The source made the active and inactive calls. The call rests on the fitted dose curve; in most records, active means well fitted activation curve with a large enough effect in the repeat runs; inconclusive means weak or mixed curves, or effect the other way; inactive means no such curve, though single readings can be large or run the other way.
Experiment: qHTS assay to identify small molecule agonists of the retinoic acid receptor (RAR) signaling pathway (AID 1159553)
Conditions: C3RL4 RARE luciferase reporter, agonist, 6 h; series mostly up to 73.3 µM; activation: at the top concentration
How it was run: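 C3RL4 RARE-luciferase cells were seeded at 1,000/well and grown overnight at 37 C, then exposed to compounds for 6 hr at 37 C, 5% CO2. Luciferase reagent was added and luminescence was read after 30 min at room temperature.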
On the % scale 0 is the no-effect control and ±100 the full control effect; potency means the concentration at half of the fitted maximal effect.

Structure (SMILES) | activation | Potency
COc1ccc(/C=C/S(=O)(=O)NC(=O)c2ccc(C)cc2Cl)cc1 | 4.92% (inactive) | –
O=C(NC1CCN(CCc2c[nH]c3ccccc23)CC1)c1ccccc1 | -4.48% (inactive) | –
Cc1ccccc1CCO | 4.33% (inactive) | –
Cc1c(N=C=O)cccc1N=C=O | 0.0109% [at 94.8 µM] (inactive) | –
CC(C)Cc1nccs1 | -0.273% [at 94.8 µM] (inactive) | –
O=C1CCCN1CCO | -5.29% (inactive) | –
CC(=O)CC/C=C(\C)CC/C=C(\C)CC/C=C(\C)CCC=C(C)C | 0.296% (inactive) | –
CCCCCCC/C=C/C=O | -0.798% (inactive) | –
CCOCCn1c(N2CCCN(C)CC2)nc2ccccc21 | 0.189% (inactive) | –
CC(C)C[C@H](NC(=O)[C@H](Cc1ccccc1)NC(=O)c1cnccn1)B(O)O | – | 0.0094 µM (active)
O=C(N[C@@H](Cc1ccccc1)[C@@H](O)C(=O)N1C[C@@H](O)[C@@H](O)C1)c1cc2cc(Cl)ccc2[nH]1 | -8.62% (inactive) | –
C=CC(=O)OCCCCCCCCCC | 5.93% (inactive) | –
CCOc1cc(OCC)c(C(C)=O)cc1OCC | -2.57% (inactive) | –
COc1ccc(/C=C/c2cc(OC)cc(=O)o2)cc1 | – | 2.79 µM (active)
O=C(O)c1ccccc1[N+](=O)[O-] | 0.0767% (inactive) | –
Nc1ccc(C(=O)Oc2ccccc2)c(O)c1 | – | 3.35 µM (active)
O=C(O)c1cc(C(=O)O)cc([N+](=O)[O-])c1 | 0.385% (inactive) | –
CC(C)C/C=C(\C=O)c1ccccc1 | -2.91% (inactive) | –
CC(C)(Cc1c[nH]c2ccccc12)NCC(O)COc1ccccc1C#N (configuration not stated) | -1.74% (inactive) | –
O=C(O)c1ccc(O)c(O)c1 | 0.344% (inactive) | –
O=[N+]([O-])c1ccc(Cl)cc1Cl | 0.165% (inactive) | –
O=C(O)c1ccccc1-n1cc(C(=O)O)c(=O)c2cc(Nc3c(F)cc(F)cc3Cl)c(Cl)cc21 | 0.222% (inactive) | –
